Experimental data from ChEMBL document CHEMBL1157539, “Thousands of chemical starting points for antimalarial lead identification” (Nature, 2010).

Tests used:
Assay type in all cases: functional
Plasmodium falciparum [1] = assay: GSK_TCMDC: Inhibition of Plasmodium falciparum 3D7 in whole red blood cells, using parasite LDH activity as an index of growth. Test compounds present at 2uM
Plasmodium falciparum [2] = assay: GSK_TCMDC: Inhibition of Plasmodium falciparum Dd2 in whole red blood cells, using parasite LDH activity as an index of growth. Test compounds present at 2uM
HepG2 = assay: GSK_TCMDC: Percent inhibition of human HepG2 cell line. Test compounds present at 10uM.

Row | Structure (SMILES) | Inhibition (Plasmodium falciparum [1]) [%] | Inhibition (Plasmodium falciparum [2]) [%] | Inhibition (HepG2) [%]
1 | CCCCCOc1ccc(C(O)C(CN2CCCCC2)c2ccccc2)cc1.Cl (configuration not stated) | 98 | 95 | 11
2 | Cc1cccc(-c2nc(Nc3ccncc3)c3cc(N(C)C)ccc3n2)n1 | 98 | 63 | 5
3 | COc1cccc(NC(=O)Cn2c(C)c(C(=O)C(F)(F)F)c3ccccc32)c1 | 97 | 94 | 2
4 | Cc1cccc2nc(-c3ccc(-c4ccc(CN5CCCC(N)C5)cc4)cc3)[nH]c12.O=C(O)C(F)(F)F (configuration not stated) | 99 | 100 | 33
5 | CCN(CC)CCCNC(=O)/C(=C/C=C/c1cc2cc(Cl)c(Cl)cc2[nH]1)OC.Cl | 84 | 21 | 38
6 | O=C(Nc1cc(Cl)ccc1Cl)N[C@H]1CCN(CCCCCNC(=O)C2CC2c2ccc(Cl)c(Cl)c2)C1 (some centres not stated) | 97 | 1 | 49
7 | OC(CNCc1ccco1)Cn1c2ccc(Br)cc2c2cc(Br)ccc21 (configuration not stated) | 92 | 72 | 10
8 | CC(=O)Nc1ccc(S(=O)(=O)Nc2ccc(Nc3nc(C)cc(N4CCCCC4)n3)cc2)cc1 | 89 | 54 | 23
9 | Nc1c2ccccc2nc2cc(C(F)(F)F)ccc12 | 100 | 49 | 8
10 | Cc1cc(N(C)C)nc(Nc2ccc(NC(=O)c3ccc(Br)o3)cc2)n1 | 100 | 57 | 1
11 | CC(C)CCNc1nc(NCc2ccccc2)c2cc(O)ccc2n1 | 100 | 92 | 25
12 | O=C(O)C(F)(F)F.O=S(=O)(NCCN1CCCC1)c1ccc(-c2ccc(CNCc3ccccc3)cc2)cc1F | 83 | 39 | 35
13 | Cc1cc(N2CCN(C)CC2)nc2ccc(NC(=O)Cc3cccc(C(F)(F)F)c3)cc12 | 99 | 51 | 26
14 | Cc1ccc(Nc2nc(C)cc(NC3CCCC3)n2)cc1 | 100 | 89 | 33
15 | Cc1cccc(C)c1N1CCN(C2CCC(NC(=O)/C=C/c3ccccc3)CC2)CC1 (configuration not stated) | 83 | 34 | 38
16 | COc1ccc(C(=O)Nc2ccc3oc(-c4ccc(C(F)(F)F)cc4)cc3c2)cc1CCCN(C)C | 98 | 27 | 98
17 | CC(C)(C)COC(=O)c1ccc(NC(=O)N[C@@H](Cc2ccc(O)cc2)C(=O)NC2CCN(Cc3ccc(O)cc3)C2)cc1.O=C(O)C(F)(F)F (some centres not stated) | 94 | 21 | 3
18 | CCCCCCCCNc1c2ccc(Cl)cc2nc2ccc(OC)cc12.Cl | 89 | 96 | 11
19 | CC(C)Oc1cc(-c2ccc(S(C)(=O)=O)cc2)nc(N(Cc2cccc(F)c2F)Cc2cccc(F)c2F)n1 | 100 | 99 | 10
20 | O=C(CCC1CCCCC1=O)c1ccccc1 (configuration not stated) | 91 | 3 | 0

Row | Structure (SMILES) | Inhibition (Plasmodium falciparum [1]) [%] | Inhibition (Plasmodium falciparum [2]) [%] | Inhibition (HepG2) [%]
21 | O=C(O)C(F)(F)F.OCC1CCN(Cc2cccc(-c3ccc(-c4nc5cc(C(F)(F)F)ccc5[nH]4)cc3)c2)CC1 | 100 | 95 | 25
22 | Br.COc1cc(CCCON2C(=N)N=C(N)NC2(C)C)cc(OC)c1OC | 98 | 94 | 68
23 | O=C(NCCCN1CCOCC1)c1ccc(-c2cccc(NC(=O)c3ccc(Cl)c(Cl)c3)c2)cc1 | 100 | 68 | 3
24 | CNC(=O)c1cncc(/C=C/c2ccccc2S(N)(=O)=O)c1 | 100 | 77 | 17
25 | CCCc1ccc(NC(=O)c2ccc(CN3CCCN(CC4CCCCC4)CC3)cc2)cc1.O=C(O)C(F)(F)F | 95 | 41 | 49
26 | CCc1ccc(CN2CCC(NC(=O)c3ccc(-c4ccc(N(C)C)cc4)s3)CC2)cc1.O=C(O)C(F)(F)F | 84 | 44 | 52
27 | O=C(O)C(F)(F)F.OCC1CCN(Cc2ccc(-c3cccc(-c4nc5ccccc5[nH]4)c3)cc2)CC1 | 100 | 6 | 21
28 | COc1ccc2[nH]ccc(=NN=Cc3cccnc3)c2c1 | 100 | 84 | 0
29 | COc1cccc(-c2cnc(N)c(-c3nc4ccc(F)cc4[nH]3)c2)c1.Cl | 97 | 43 | 47
30 | COc1ccc2ncc(F)c(CCN3CC[C@H](NC(=O)c4ccc5c(n4)NC(=O)CS5)[C@H](O)C3)c2n1.Cl | 88 | 88 | 20
31 | COc1ccccc1C(=O)Nc1cccc(N2CCC(NCc3ccc(-n4cccn4)cc3)CC2)c1 | 86 | 30 | 9
32 | COc1ccccc1-c1csc(C(=O)NCC2CCN(Cc3ccc(C(C)C)cc3)C2)c1.O=C(O)C(F)(F)F (configuration not stated) | 81 | 6 | 24
33 | COc1ccc(Nc2nccc(-c3ccc4ccnc(NCCCCN)c4c3)n2)cc1 | 95 | 47 | 15
34 | CCCCCCn1c(Sc2ccc(C#N)c([N+](=O)[O-])c2)nnc1-c1ccccc1 | 97 | 41 | 23
35 | COc1ccc(-c2cnc3[nH]cc(-c4ccncc4)c3c2)cc1OC | 98 | 97 | 52
36 | Cc1cccc2nc(-c3cccc(-c4ccc(NC(=O)C(C)CN5CCN(C)CC5)cc4)c3)[nH]c12 (configuration not stated) | 99 | 100 | 7
37 | CCCC(=O)NC(c1cccs1)c1cc(Cl)c2cccnc2c1O (configuration not stated) | 87 | 61 | 51
38 | COc1ccc(C2C(C(=O)Nc3ccc4c(c3)OCO4)c3cc(OC)c(OC)cc3C(=O)N2C)cc1 (configuration not stated) | 89 | 54 | 12
39 | Nc1nccc(-c2ccc3c(/C=C/c4ccccc4)cnc(N)c3c2)n1 | 100 | 100 | 32
40 | Cl.O=c1cc(NCCCCNCc2ccc(Br)c(Br)c2)[nH]c2ccccc12 | 98 | 14 | 13

Row | Structure (SMILES) | Inhibition (Plasmodium falciparum [1]) [%] | Inhibition (Plasmodium falciparum [2]) [%] | Inhibition (HepG2) [%]
41 | CN(C)CCCOc1ccccc1CN1CC[C@H](NC(=O)c2ccc(Cl)c(Cl)c2)C1.O=C(O)C(F)(F)F | 94 | 54 | 42
42 | COc1ccccc1N1CCN(CCCCN(C(=O)Nc2cccc(Cl)c2)C(=O)Nc2cccc(Cl)c2)CC1.Cl | 100 | 65 | 4
43 | Cc1noc(C)c1-c1cccc(CNCc2ccc(-c3ccc(-c4nc5cc(C(F)(F)F)ccc5[nH]4)cc3)cc2)c1.O=C(O)C(F)(F)F | 100 | 97 | 35
44 | CCCCCCN1CCCN(Cc2cccc(NC(=O)c3cc4ccccc4s3)c2)CC1.O=C(O)C(F)(F)F | 88 | 53 | 31
45 | Cc1ccc2c(Cc3cnc(N)nc3N)cc(C)c(N)c2n1.Cl | 91 | 92 | 0
46 | CC(C)(C(=O)NCCC1CCN(CCCCCNC(=O)/C=C/c2ccc(Cl)c(Cl)c2)CC1)c1ccc(Cl)cc1 | 89 | 33 | 92
47 | Cc1n[nH]c2cc(Nc3nccc(Nc4ccc(Oc5ccccc5)cc4)n3)ccc12.Cl | 100 | 98 | 8
48 | COC(=O)c1ccc2nc(-c3ccc(/C=C/C(=O)NCc4ccc(Cl)c(Cl)c4)cc3)[nH]c2c1 | 81 | 3 | 13
49 | COc1ccc2c(c1)CC(NCc1ccc(-c3ccc4nc[nH]c4c3)cc1)C2.O=C(O)C(F)(F)F (configuration not stated) | 100 | 71 | 30
50 | NS(=O)(=O)c1cccc(Nc2nccc(-c3cnn4ncccc34)n2)c1 | 89 | 89 | 39
51 | COc1ccc(C2CCN(CCCCNC(=O)c3ccc(NC(=O)c4ccc(Cl)cc4)cc3)CC2)c(C)c1.Cl | 98 | 35 | 22
52 | CN1CCN(c2ccc3[nH]c(-c4ccc(Cc5cc(Cl)ccc5OCc5ccccc5)o4)nc3c2)CC1.Cl | 100 | 79 | 27
53 | COc1c(C2CCN(CCN3CCC(NC(=O)c4ccc(-c5ccc(C(F)(F)F)cc5)cc4)CC3)CC2)ccc2c1CCCC2 | 82 | 35 | 42
54 | O=C(c1ccc(F)c2ccccc12)N1CCc2cc3nccc(N4CCN5CCC[C@H]5C4)c3cc21 | 90 | 54 | 0
55 | CNC(=O)c1cc(NCCCNCc2ccc(Cl)c(C(F)(F)F)c2)nc2ccccc12.Cl | 91 | 7 | 25
56 | O=S(=O)(c1c(Cl)cc(Cl)cc1Cl)N1CCCCC(c2ccc(F)c(F)c2)=N1 | 87 | 65 | 5
57 | COc1ccc(-c2cnc3ccc(NCCCO)nn23)cc1OC | 98 | 90 | 9
58 | CCc1cn2c3c(cc(C(=O)N[C@@H](Cc4ccccc4)[C@H](O)CN[C@@H](C)CC)cc13)N(C)S(=O)(=O)CC2.O=CO | 99 | 98 | 2
59 | CC(C)(C)c1ccc2[nH]c(-c3ccc(C(=O)NCc4cccc(C(F)(F)F)c4)cc3)nc2c1 | 98 | 26 | 9
